# In ChEMBL document CHEMBL4513216, “Probing the Open Global Health Chemical Diversity Library for Multistage-Active Starting Points for Next-Generation Antimalarials” (ACS Infect Dis, 2020):
# Out of some 69,000 compounds screened, about 8,600 (12%) showed an effect of 50% or more. This excerpt belongs to a sample that is enriched for strong results.
# System: Plasmodium berghei
# Assay: Screen against P. berghei liver stage (PbLuc), transformed with Luciferase, at 10uM
# Type: functional, HepG2
# Details: tested at 10 uM
row,Structure (SMILES),INHIBITION [%]
1,Cc1ccc(NC(=O)Cc2cnc3n(C)c(=O)[nH]c(=O)n23)cc1,0.207
2,CC(=O)NCc1nnn2c1CN(c1ncccn1)CCC2,54.8
3,CCC(CO)N(Cc1cccnc1)C(=O)c1ccc(C)[nH]c1=O (configuration not stated),35.1
4,Cc1ccc(C(=O)NS(=O)(=O)Cc2ccccc2)cc1S(C)(=O)=O,1.98
5,COc1ccc(CCCN(C)C(=O)c2cc(C(C)=O)c[nH]2)cc1OC,-46.6
6,O=C(CNC(=O)Nc1cccc(Cl)c1SC(F)F)NC1CC1,29.5
7,Cc1ccc2c(c1)CN(C(=O)c1cccnc1)C(CN(C)C)CO2 (configuration not stated),46
8,CC(C1CC1)N(C)C(=O)c1ccc(-n2ncc(C#N)c2N)cc1 (configuration not stated),-61.4
9,COc1cccc(CN2CCN(c3cccc(C(C)C)n3)CC2)c1F,-26.1
10,CC(=O)N1CCC2(C1)c1ccccc1S(=O)(=O)N2Cc1ccccc1 (configuration not stated),6.72
11,CSC(C)C(=O)NS(=O)(=O)c1ccc(F)c(C(F)(F)F)c1 (configuration not stated),25
12,Cc1cc(C)c2cc(CNCc3cccnc3)c3nn(C)c(=O)n3c2c1,50.1
13,CCC1CCC(CNC(=O)c2c[nH]c(=O)c(Cl)c2)CC1 (configuration not stated),4.35
14,CCc1nnc(CN2CCCN(C(=O)c3ccccn3)CC2)o1,-47.6
15,Cc1cc(-c2cccc(-c3ccn(CCCO)n3)c2)nc(N(C)C)n1,-22.8
16,FC(F)(F)COCCN1CCOC(Cn2cccn2)C1 (configuration not stated),40
17,Fc1ccccc1CN1CCC[C@H](Cn2nnc(-c3cccs3)n2)C1,21.6
18,O=S(=O)(C1CC1)N1CC[C@@H]2[C@@H]1CCN2Cc1cccs1,33
19,Cc1cccc(COC[C@@H]2CC[C@H]3[C@H](CCN3C(=O)CC3CC3)O2)n1,24.1
20,O=C(CSc1ccncc1)N1CCC2(CC1)c1ccccc1CC2O (configuration not stated),-16.8
21,COc1ccc2c(c1)nc1n2[C@@H](CNCc2nccs2)COC1,8.52
22,COc1c[nH]c(C(=O)N2CCN(c3ccc(Cl)cc3)CC2)cc1=O,13.9
23,Cc1ccc2nc(-c3cnc(N)nc3)c(C)c(C(=O)N(C)C)c2c1,50.5

row,Structure (SMILES),INHIBITION [%]
1,Cc1ccc(OCC2CCCN(CC3CCOCC3)C2)cc1 (configuration not stated),51.1
2,Cc1ccccc1CN1CCN(C(C)c2nc(C3CC3)no2)CC1 (configuration not stated),5.7
3,NCc1cn(CC2CCCN(C(=O)CC3=CCCCC3)C2)nn1 (configuration not stated),58.5
4,Cc1nc2c(c(=O)[nH]1)CCN(C(=O)c1cccc3nccnc13)C2,46
5,CS(=O)(=O)CCOCCNc1ccc(C(F)(F)F)cc1C#N,-13.4
6,COCC1CCCN(C(=O)c2ccc(NC(=O)CC(C)C)c(C)c2)C1 (configuration not stated),4.97
7,NC(=O)COc1ccc(C(=O)N2CCCC(n3ccnc3)C2)cc1 (configuration not stated),-19.4
8,c1c(CN2CCCCC2)nc2n1CCNC2,-46.4
9,c1cc(CNCc2ccnc(N3CCOCC3)c2)c2c(c1)OCCCO2,26.4
10,Cc1cc(C(F)(F)F)nc(CNc2cc(C)nc3cc(C)nn23)n1,43.2
11,Cc1cc2c(cc1CNC(Cc1cccs1)c1nccs1)OCO2 (configuration not stated),28.375
12,Cc1ccccc1C(=O)N1C[C@@H]2CCN(c3cccnc3)C[C@@H]2C1,68.4
13,CCc1nn(-c2cc(Oc3ccccc3)nc(C)n2)c(N)c1C#N,31.8
14,Cc1nc(CO[C@H]2CN(C(=O)c3ccc[nH]3)[C@@H]3COC[C@H]23)cs1,13.1
15,O=C(NC1=NCCCN1c1ccc(Cl)cc1)c1cccc(Cl)c1,15.1
16,Cc1ccoc1C(=O)N1CCC(n2cc(CO)nn2)CC1,-37.8
17,CCCS(=O)(=O)N1CCCC(CCC(=O)N(C)CCc2ccccn2)C1 (configuration not stated),27.6
18,Cn1cnc2c1CCN(Cc1c(Cl)ccc3cccnc13)C2,-20.8
19,CCN(CC)C(=O)Cn1ccc2cc(NC(C)=O)ccc21,-37.31
20,O=S(=O)(C1CC1)N1CCC2(CN(c3ccccn3)C2)C1,24.9
21,Cc1nn(C)c(N2CCOCC2)c1CNC(C)c1ccccn1 (configuration not stated),36.2
22,O=C(c1ccc(Cl)s1)N1CCC2(COc3ncccc3S(=O)(=O)N2)C1 (configuration not stated),2.69
23,CCOCc1ccccc1NC(=O)NCC(C)(O)c1ccsc1 (configuration not stated),11

row,Structure (SMILES),INHIBITION [%]
1,Cn1cc(CCC(=O)N2C[C@H]3CC[C@@H](C2)N(Cc2ccccn2)C3)cn1,6.11
2,CCCSc1ncc(Cl)c(C(=O)NC(CCSC)C(=O)O)n1 (configuration not stated),26.3
3,Cn1cc(C2CCCN2C(=O)CCCOc2ccccc2F)cn1 (configuration not stated),0.914
4,CC(C)N(C)C(=O)C1CCC(=O)N(CCc2cccc(F)c2)C1 (configuration not stated),52.3
5,O=S(=O)(CCN1CCN(c2ccccc2O)CC1)c1ccc(Br)cc1,18.9
6,COCCN1CCN(Cc2ccc(Cl)cc2)[C@H]2CS(=O)(=O)C[C@H]21,52.1
7,CCCc1nnsc1C(=O)NCC(O)c1ccoc1 (configuration not stated),15.5
8,Cc1nc(C)n(CC2CCCCN2Cc2nnc(-c3ccco3)o2)n1 (configuration not stated),-9.07
9,Cc1ncnc2c1CCN(Cc1nccs1)CC2,8.85
10,COc1cccc(S(=O)(=O)N2CCCCC2CCN2CCOCC2)c1 (configuration not stated),22.6
11,COc1cccc(CN2CCC3(CC2)CCN(c2ncc(C)cn2)C3)c1,65.9
12,CCS(=O)(=O)N1CCC(C(=O)NC(Cc2ccsc2)c2nccs2)CC1 (configuration not stated),59
13,CC(C)NC(=O)N1CC(=O)c2sc(NC3CCCCC3)nc2C1,-16.7
14,COc1ccc(C2=NOC(CC#N)C2)cc1 (configuration not stated),45.8
15,CCOc1ccc(CN2CCN(C(=O)c3cc(C4CC4)[nH]n3)CC2)cc1,48.1
16,Cn1cnnc1-c1ccnc(NCc2ccc(Br)cc2)c1,8.05
17,O=C(Nc1nccs1)C1CCCN1Cc1ccccn1 (configuration not stated),87.6
18,O=C(NC1CC2(CCN(CCO)CC2)c2ccccc21)c1ccncc1 (configuration not stated),49.7
19,O=S(=O)(c1ccccc1Cl)N1CCc2nc(C3CCNCC3)ncc2C1,75.6
20,Cc1cc(C2CCCN2C(=O)NCc2c(C)cc(C)[nH]c2=O)on1 (configuration not stated),36.1
21,CC(=O)N1CCN(c2cnnc(N3CCCC3)c2)CC1,31.9
